Measured values published in ChEMBL document CHEMBL4513216, “Probing the Open Global Health Chemical Diversity Library for Multistage-Active Starting Points for Next-Generation Antimalarials” (ACS Infect Dis, 2020).
Among all 69,000 compounds or so, about 8,600 (12%) showed an effect of 50% or more. The sample holds strong results, similar compounds and a random draw of the others, so the mix is not that of the screen.

Tested on: Plasmodium berghei
Test: Screen against P. berghei liver stage (PbLuc), transformed with Luciferase, at 10uM
Type: functional, HepG2
Settings: tested at 10 uM

| SMILES | INHIBITION [%] |
| --- | --- |
| CCn1cc(NC(=O)NCC(O)COc2cccc(F)c2)cn1 (configuration not stated) | 23.2 |
| Cc1cccc(N2CCN(C(=O)Cc3ccccc3O)C(C)C2)n1 (configuration not stated) | 6.83 |
| Cc1ccc(CN2C[C@@H]3COC[C@H](C(=O)N4CCCCO4)[C@@H]3C2)o1 | 14.8 |
| Cc1nc(CN2CCC3(CCCN(Cc4cnn(C)c4)C3)C2=O)cs1 (configuration not stated) | -0.912 |
| CCc1cc(O)n2nc(C3CCN(C(=O)c4cccnc4)CC3)cc2n1 | 13.3 |
| Cc1ccc(C(=O)NC2CCOc3ccccc32)cc1S(C)(=O)=O (configuration not stated) | 16.2 |
| Cn1cc(C(=O)NCC2CCN(C(=O)NC3CCCCC3)CC2)cn1 | -3.7 |
| CCOC(=O)CN1CCC2(CC1)CC(=O)c1ccc(OC)cc1O2 | 72.4 |
| CC(=O)Nn1ccc2c(nnc3c(-c4ccccc4)cnn32)c1=O | 58.5 |
| CO[C@H]1CNC[C@@H]1NC(=O)c1cc(C)nc2ccc(C)cc12 | -100 |
| Cc1cc(C)c(CNC(=O)N2CCN(c3nccs3)CC2)c(=O)[nH]1 | -5.6 |
| O=C(Cn1ccc2ccccc21)Nc1cc(N2CCCC2)ncn1 | 27.5 |
| O=C(CNC(=O)N1CCc2c([nH]c3ccc(Cl)cc23)C1)NC1CCCC1 | -6.91 |
| CCC(Nc1nnnn1-c1ccccc1)C(=O)Nc1ccccc1C (configuration not stated) | -19.1 |
| Cc1ccc(Oc2ncccc2C(=O)N(C)CCCN(C)C)cc1 | 30.3 |
| Cn1ccnc1CN1CCC2(CC(=O)N(c3ccsc3)C2)C1 (configuration not stated) | 53.2 |
| CS(=O)(=O)NC1CCN(C(=O)c2cnc(-c3cccnc3)nc2)CC1 | -32.8 |
| CCN(CC)CC(=O)N1CCCC1Cn1cccn1 (configuration not stated) | 21.5 |
| CC(C)CN1CC(C(=O)NCc2cccnc2-n2cccn2)CC1=O (configuration not stated) | 19.5 |
| CO[C@@H]1CO[C@@]2(CCCN(Cc3nc(C)cs3)C2)C1 | 65.7 |
| CN1CCN2CCN(Cc3cc(=O)n4c5c(cccc35)CCC4)CC2C1 (configuration not stated) | 13 |
| CCC(CO)NCc1ccc(-c2ccc(F)c(Cl)c2)o1 (configuration not stated) | 18.8 |
| CC(C)NC(=O)C1CN(C(=O)Cc2ccccc2)CC12CCOCC2 (configuration not stated) | 53.4 |
| CCC1=N[C@@]2(CC[C@@H]3CN(Cc4ccc(F)cc4)C[C@@H]32)C(=O)N1C | 62 |
| Cc1cnn(CCNCC(=O)NC(c2ccccc2)c2ccccc2)c1 | -18.9 |
| CCN(Cc1ccc(F)c(F)c1)Cc1nc2c(cnn2C)c(=O)[nH]1 | -57.4 |

| SMILES | INHIBITION [%] |
| --- | --- |
| O=C1CCN(C(=O)NCC(c2ccccc2)c2ccccc2)CCN1 | -61.4 |
| c1ccc(C[C@H]2CN(Cc3nccs3)CC[C@@H]2OCC2CC2)cc1 | 62.5 |
| CN(Cc1ccco1)C[C@H]1OC[C@@H]2CCN(Cc3ccccn3)C[C@@H]21 | -14.7 |
| CCCN1CCC(CC(=O)N2CC(C)(C)[C@@](C)(O)C2)CC1 | 57.2 |
| Cc1ccc(C(=O)N(C)CC(=O)Nc2cccc(C)n2)cn1 | 16.8 |
| Cn1ccnc1CN1CCC2(CC1)COCCN(c1ncccn1)C2 | 62.3 |
| CC(C)N1CCOCC2(CN(Cc3cccs3)CCO2)C1 (configuration not stated) | 41.2 |
| CC(=O)N1CCc2[nH]nc(C(=O)N3CC=CC3)c2C1 | 23.1 |
| O=C(c1ccc(S(=O)(=O)N2CCSCC2)cc1)N1CCCCCC1 | 24.2 |
| COCC(=O)N1CC[C@@H](N2CCOCC2)[C@@H]1Cc1cccnc1 | 27.6 |
| Cc1nc(CN2CC(CO)Oc3ccccc32)sc1C (configuration not stated) | -10.3 |
| CNC(=O)C1(CCCc2ccncc2)CCCCN1 (configuration not stated) | -4.51 |
| Cc1ccc(OCC(=O)Nc2ccc(S(C)(=O)=O)cc2)cc1C | 59.4 |
| Cc1ccc(-c2noc(CN3CCc4nn(C)c(=O)cc4C3)n2)cc1 | -11.4 |
| O=c1c2cc3c(cc2nnn1Cc1ccccc1)OCCO3 | 15.1 |
| Cc1ncc(CC(=O)N2CCC(N3C[C@@H](C)O[C@@H](C)C3)CC2)c(=O)[nH]1 | 37.4 |
| Cc1n[nH]c2c1C(c1ccc(Cl)cc1)SCC(=O)N2 (configuration not stated) | 46.7 |
| CC(C)c1nc(C2CCCN(C(=O)CCn3ccnc3)C2)no1 (configuration not stated) | 56.1 |
| Cc1ccc(CNCC2CCCN2c2cccnn2)s1 (configuration not stated) | -19.9 |
| CC(O)CNc1c(NCc2ccco2)c(=O)c1=O (configuration not stated) | 18.2 |
| Cc1noc(C2CCN(Cn3cc(Br)cn3)CC2)n1 | -47 |
| O=C1CCCN1CC1CN(C(=O)N2CCOCC2)Cc2nccn2C1 (configuration not stated) | 34.4 |
| CCc1c(C(=O)N2CCNC(=O)C2)cnn1C(C)(C)C | 3.73 |
| CC(=O)N(Cc1noc(C)n1)C1CCN(Cc2cc(C)on2)C1 (configuration not stated) | -6.62 |
| CN1CCN(Cc2ccccc2CNC(=O)c2ccc(Br)cc2)CC1 | 33.2 |
| Cc1nn(C)c2cn(CC(=O)N3CCN(c4ccccc4)CC3)nc12 | 30.8 |
